{"source": "PubChem BioAssay AID686979", "about": "(National Center for Advancing Translational Sciences (NCATS), 2013)", "note": "In all, about 420,000 compounds went through this assay and about 50,000 (12%) were called active. Another 26% or so got no clear call; they are omitted. Calls follow the shape of the dose curve; as a rule, active = well fitted inhibition curve with a large enough effect; inconclusive = small, poorly fitted or top-dose-only effect; inactive = flat fitted curve, though single readings scatter. Only a selection was taken, and actives are over-represented in it overall. % is scaled to controls: 0 for no effect and ±100 for the full control effect; potency is read from the fitted curve at half-maximal effect.", "data": [{"experiment": "qHTS for Inhibitors of human tyrosyl-DNA phosphodiesterase 1 (TDP1): qHTS in cells in presence of CPT; also: nearly all actives have a fitted effect of over 55% in size", "details": "chicken DT40 Tdp1-/-;hTDP1 cells + 20 nM CPT, ATP luminescence, 48 h; series mostly up to 46.2 µM; activity change, negative = growth inhibition: at the top concentration", "method_in_brief": "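Chicken DT40 Tdp1-/- cells complemented with human TDP1, 400 cells/well, exposed to compounds plus 20 nM camptothecin for at least 48 h at 37 C; viability read as ATP content by CellTiter-Glo luminescence.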", "values": [{"compound": "CC(C)Oc1ccc(C(=O)NCC(=O)Nc2ccc3c(c2)CCC3)cc1", "activity change, negative = growth inhibition": "-21.7% (inactive)"}, {"compound": "CC(CNc1ccc([N+](=O)[O-])c2cccnc12)Nc1c([N+](=O)[O-])cc(C(F)(F)F)cc1[N+](=O)[O-]", "note": "(configuration not stated)", "activity change, negative = growth inhibition": "-5.74% (inactive)"}, {"compound": "Cc1ccc(C(=O)NCC(=O)OCC(=O)Nc2cccc(S(=O)(=O)N3CCCC3)c2)cc1C", "activity change, negative = growth inhibition": "-26.5% (inactive)"}, {"compound": "COCCNC(=O)C(OC(=O)c1cccs1)c1ccc(F)cc1", "note": "(configuration not stated)", "activity change, negative = growth inhibition": "2.93% (inactive)"}, {"compound": "COc1ccc(/C=N/NC(=O)c2ccccc2)cc1OS(=O)(=O)c1ccccc1", "activity change, negative = growth inhibition": "-71.7% (inactive)"}, {"compound": "CCN(C(=O)CSc1cccc[n+]1[O-])c1ccccc1", "activity change, negative = growth inhibition": "-16% (inactive)"}, {"compound": "Cc1cc(C)nc(SCC(=O)N(C)C)n1", "activity change, negative = growth inhibition": "0.938% (inactive)"}, {"compound": "CCOc1ccc(Nc2nc(Cl)nc(N3CCN(c4ccc(OC)cc4)CC3)n2)cc1", "Potency": "18.4 µM (active)"}, {"compound": "O=C1CSC(c2ccc(Cl)cc2)N1", "note": "(configuration not stated)", "activity change, negative = growth inhibition": "-5.3% (inactive)"}, {"compound": "CC1(C)CC(=O)C(CC(=O)N2CCC(Cc3ccccc3)CC2)C(=O)C1", "activity change, negative = growth inhibition": "-0.242% (inactive)"}, {"compound": "CC(C)(C)c1ccc(C(=O)NCc2ccco2)cc1", "activity change, negative = growth inhibition": "-21.9% (inactive)"}, {"compound": "Cc1cccc(-n2ncc(C(=O)N3CCN(c4ccc(Cl)cc4)CC3)c2C2CCN(C(=O)OC(C)(C)C)CC2)c1", "Potency": "14.6 µM (active)"}, {"compound": "COc1ccc(CC(=O)NC(C)CCc2ccccc2)cc1", "note": "(configuration not stated)", "activity change, negative = growth inhibition": "0.105% (inactive)"}, {"compound": "CCC(C)c1ccccc1N1CC(C(=O)N2CCN(S(=O)(=O)c3ccc(F)cc3)CC2)CC1=O", "note": "(configuration not stated)", "activity change, negative = growth inhibition": "-14.4% (inactive)"}, {"compound": "CN(C(=O)CSc1nnc(C2CC2)n1C)C1CCCc2ccccc21", "note": "(configuration not stated)", "activity change, negative = growth inhibition": "-12.5% (inactive)"}, {"compound": "O=C(NCc1ccccc1)C(=O)NCC(c1ccco1)S(=O)(=O)c1ccc(Cl)cc1", "note": "(configuration not stated)", "Potency": "23.1 µM (active)"}, {"compound": "CC(C)[C@H](NC(=O)N1c2ccccc2NC(=O)[C@@H]1C(C)C)C(=O)N[C@H](C(=O)O)c1ccccc1", "activity change, negative = growth inhibition": "-2.73% (inactive)"}, {"compound": "NS(=O)(=O)c1ccc(NC(=O)/C=C/c2ccccc2Cl)cc1", "activity change, negative = growth inhibition": "-4.03% (inactive)"}, {"compound": "CCCC[C@@H]1CN=C(N)N1CCCC", "Potency": "9.2 µM (active)"}, {"compound": "CSc1ncnc2c1ncn2CCCNCC(C)c1ccccc1", "note": "(configuration not stated)", "activity change, negative = growth inhibition": "1.45% (inactive)"}, {"compound": "COc1ccc(NC(=O)c2cccc(Cl)c2)c[n+]1[O-]", "activity change, negative = growth inhibition": "-0.187% (inactive)"}, {"compound": "O=C1CCC(=O)N1CCC(=O)N(C(=O)NC1CCCCC1)C1CCCCC1", "activity change, negative = growth inhibition": "3.74% (inactive)"}, {"compound": "CCOC(=O)C(C(=O)OCC)C(C#N)c1ccccc1", "note": "(configuration not stated)", "activity change, negative = growth inhibition": "-4.24% (inactive)"}, {"compound": "CC(=O)c1cccc(NC(=O)c2cc(C)nn2-c2ccccc2)c1", "activity change, negative = growth inhibition": "2.05% (inactive)"}, {"compound": "CCc1nc2cc(C(=O)NCC3CCS(=O)(=O)C3)cc(NC(=O)c3ccccc3OC)c2n1C", "note": "(configuration not stated)", "activity change, negative = growth inhibition": "6.63% [at 9.04 µM] (inactive)"}, {"compound": "CC(=O)Nc1ccc(S(=O)(=O)N(C)c2nc3ccccc3nc2Cl)cc1", "activity change, negative = growth inhibition": "-28.2% (inactive)"}, {"compound": "CCCC(=O)Nc1ccc(C(=O)N/N=C/c2ccc[nH]2)cc1", "activity change, negative = growth inhibition": "-17.9% (inactive)"}, {"compound": "Cc1cc(C(=O)N/N=C\\C(Br)=C\\c2ccccc2)c(C)o1", "Potency": "8.2 µM (active)"}, {"compound": "Cc1cc(=O)c2ccc(NC(=O)c3ccccc3)cc2[nH]1", "activity change, negative = growth inhibition": "4.26% (inactive)"}, {"compound": "O=C(NNC(=O)c1cnccc1C(F)(F)F)c1ccc(Cl)cc1", "activity change, negative = growth inhibition": "-1.63% (inactive)"}, {"compound": "CCOC(=O)N1CCN(Cc2nc3ccc([N+](=O)[O-])cc3c(=O)n2-c2cccc(OC)c2)CC1", "activity change, negative = growth inhibition": "-29.6% (inactive)"}, {"compound": "CNc1cncc(-c2cccc(C(=O)N3CCOCC3)c2)n1", "activity change, negative = growth inhibition": "-12.1% (inactive)"}, {"compound": "CC(C)(C)OC(=O)C1=C(CO)CS[C@@H]2[C@H](NC(=O)Cc3ccccc3)C(=O)N12", "activity change, negative = growth inhibition": "4.65% (inactive)"}, {"compound": "CN(C)CCCNC(=S)NCc1ccc(Cl)cc1", "activity change, negative = growth inhibition": "-11.7% (inactive)"}, {"compound": "C/C(=N\\Nc1ccc(Cl)nn1)c1ccccc1O", "Potency": "0.58 µM (active)"}, {"compound": "C/C(=N/NC(=O)C1COc2ccccc2O1)c1ccco1", "note": "(configuration not stated)", "activity change, negative = growth inhibition": "-18% (inactive)"}, {"compound": "COc1ccc(S(=O)(=O)N2CCN(c3ccc(F)cc3)CC2)cc1-c1noc(C)n1", "activity change, negative = growth inhibition": "7.73% (inactive)"}, {"compound": "CCOC(=O)N1CCC(Nc2c(NCCCN3CCN(c4ccc(OC)cc4)CC3)c(=O)c2=O)CC1", "activity change, negative = growth inhibition": "-0.704% (inactive)"}, {"compound": "Cc1ccc(C(=O)N2CCN(C(=O)N3CCOCC3)CC2)cc1", "activity change, negative = growth inhibition": "-0.646% (inactive)"}, {"compound": "CCCCn1c(N)c(N(CCC(C)C)C(=O)c2ccc(COc3ccccc3)o2)c(=O)[nH]c1=O", "activity change, negative = growth inhibition": "-4% (inactive)"}, {"compound": "COc1cc2nc(N3CCCN(C)CC3)nc(NC(C)C)c2cc1OC", "Potency": "12.6 µM (active)"}, {"compound": "Cc1cc(C)c(C(N)=O)c(Cl)n1", "activity change, negative = growth inhibition": "-4.65% (inactive)"}, {"compound": "Cc1cccc(C)c1NC(=O)CN1CCN(c2ccc(F)cc2)CC1", "Potency": "14.6 µM (active)"}, {"compound": "CCCCSc1[nH]c(=O)c(C(=O)OCC)cc1C#N", "activity change, negative = growth inhibition": "-15.2% (inactive)"}, {"compound": "COc1ccccc1CNc1nc2ccc(Cl)cc2n2cnnc12", "activity change, negative = growth inhibition": "8.74% (inactive)"}, {"compound": "O=C(O)c1cc(S(=O)(=O)Nc2ccc3cn[nH]c3c2)ccc1Br", "activity change, negative = growth inhibition": "-23% (inactive)"}, {"compound": "CCOC(=O)C1(CCOC)CCN(Cc2ccc(C(=O)OC)cc2)CC1", "activity change, negative = growth inhibition": "5.25% (inactive)"}, {"compound": "CC(=O)c1ccc(N2Cc3ccccc3C2)cc1", "activity change, negative = growth inhibition": "11.7% (inactive)"}, {"compound": "Cc1ccc(CNC(=O)CCc2c(C)nc3nc(CNC(=O)OC(C)(C)C)nn3c2C)cc1", "activity change, negative = growth inhibition": "-8.79% (inactive)"}, {"compound": "CCN(C(=O)CSc1ncnc2c1cnn2-c1ccccc1)C1CCS(=O)(=O)C1", "note": "(configuration not stated)", "activity change, negative = growth inhibition": "-4.58% (inactive)"}, {"compound": "CCNc1c(NS(=O)(=O)c2ccc(C3CCCCC3)cc2)c(=O)oc2ccccc12", "Potency": "18.4 µM (active)"}, {"compound": "Cc1cc(C)cc(Oc2c(C(F)(F)F)oc3cc(OCC(=O)O)ccc3c2=O)c1", "activity change, negative = growth inhibition": "-5.4% (inactive)"}, {"compound": "CN(Cc1nc2ccccc2s1)C(=O)c1ccc(F)cc1", "activity change, negative = growth inhibition": "-8.72% (inactive)"}, {"compound": "O=C(Nc1cccc(NC(=O)c2cccc(F)c2)c1)c1ccccc1", "activity change, negative = growth inhibition": "-13.4% (inactive)"}, {"compound": "CC1CCc2sc(C(=O)NCC(c3ccco3)N3CCCCC3)cc2C1", "note": "(configuration not stated)", "Potency": "16.4 µM (active)"}, {"compound": "O=C(Cn1cc(SCc2cccc(Cl)c2)c2ccccc21)N1CCCCC1", "Potency": "18.4 µM (active)"}, {"compound": "O=C(NCCCN1CCOCC1)c1ccccc1NS(=O)(=O)c1ccc(Br)cc1", "activity change, negative = growth inhibition": "2.63% (inactive)"}, {"compound": "O=S(=O)(c1ccccc1)c1nc(Cc2ccccc2)oc1N1CCOCC1", "activity change, negative = growth inhibition": "1.8% (inactive)"}, {"compound": "COc1cccc(NC(=O)CSc2nnc(C3CCCCC3)n2N)c1", "Potency": "inactive"}, {"compound": "Cc1nn(Cc2ccccc2)c(C)c1C(=O)NCCCN1CCCC1=O", "activity change, negative = growth inhibition": "4.85% (inactive)"}, {"compound": "O=C(O)CCC(=O)NCc1ccc2[nH]c3c(c2c1)CCCC3", "activity change, negative = growth inhibition": "-3.68% (inactive)"}, {"compound": "CN(CC(=O)Nc1ccccc1F)S(=O)(=O)c1ccc2c(c1)c(=O)n(C)c(=O)n2C", "activity change, negative = growth inhibition": "-15.7% (inactive)"}, {"compound": "COCCn1c(C)cc(C(=O)CSc2nnc(C3CC3)n2C2CC2)c1C", "activity change, negative = growth inhibition": "-5% (inactive)"}, {"compound": "COc1cccc(-n2c(SCC(=O)NC3CCS(=O)(=O)C3)nc3ccccc3c2=O)c1", "note": "(configuration not stated)", "activity change, negative = growth inhibition": "3.4% (inactive)"}, {"compound": "COc1ccc(C(=O)NC2CCN(C(=S)NCCc3ccccc3)CC2)cc1", "activity change, negative = growth inhibition": "-9.89% (inactive)"}, {"compound": "CCc1nc2c(OCC(=O)C(C)(C)C)cccn2c1N(C)C(=O)c1ccccc1F", "activity change, negative = growth inhibition": "-21.1% (inactive)"}, {"compound": "COc1ccccc1-c1cc2nc(C)c(CCC(=O)NC3CCCCC3)c(C)n2n1", "activity change, negative = growth inhibition": "5.23% (inactive)"}]}]}
